Experimental data taken from PubChem BioAssay.
For part of these data: Measured potencies and affinities stand elsewhere. The list shows a part of the results. The source made the active and inactive calls.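 The calls were made as follows, unless noted: active = membrane potential signal shifting up or down by more than 3 SD of buffer-only wells, on both duplicate plates; inactive = the rest.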

Columns and labels:
[1] = system: TRPC4 beta (transient receptor potential cation channel C4), mouse; assay: activators of mouse TRPC4 channel, confirmation, cell-based, Fluo4 calcium, HEK293 TRPC4beta/mu-opioid, duplicates, 10 µM (AID 2426;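 active = fluorescence ratio normalized to control raised more than 50% in primary screen plus both repeat runs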;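 as to activation: percent rise of integrated ratio over buffer wells lacking compound which define 0%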); conditions: Fluo4 calcium fluorescence, at 10 µM; active compounds read high
[2] = system: transient receptor potential cation channel C4 beta (TRPC4), mouse; assay: activators of mouse TRPC4 channel, confirmation, cell-based, second round, Fluo4, HEK293 TRPC4beta/mu-opioid, 1 µM (AID 2461;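 active = primary screen active and over 50% activation in each of two duplicate runs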;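 as to activation: 0% = wells without test compound as baseline of integrated fluorescence ratio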); conditions: Fluo4 calcium fluorescence, at 1 µM; active compounds read high
[3] = system: TRPC4 (transient receptor potential cation channel C4 beta), mouse; assay: positive allosteric modulators of mouse TRPC4, confirmation, cell-based, second round, Fluo-4, HEK293 TRPC4beta/mu-opioid, 1 µM (AID 2554;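 active = primary screen hit whose fluorescence ratio, in both repeats, exceeds the weak agonist control mean by 3 SD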); conditions: DAMGO EC20, Fluo-4 calcium flux, at 1 µM; active compounds read high
[4] = system: TRPC4 beta (transient receptor potential cation channel C4), mouse; assay: positive allosteric modulators of mouse TRPC4, confirmation, cell-based, Fluo-4, HEK293 TRPC4beta/mu-opioid (AID 2555;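 active = primary screen hit whose calcium fluorescence ratio, in both repeats, exceeds the weak agonist control mean by 3 SD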); conditions: DAMGO EC20, Fluo-4 calcium flux, at 10 µM; active compounds read high
[5] = target: Short transient receptor potential channel 4 (Mus musculus) (UniProt Q9QUQ5); assay: inhibitors of mouse TRPC4 channel, confirmation, cell-based, Fluo4, HEK293 TRPC4beta/mu-opioid (AID 2636;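 active = calcium signal cut by more than 3 SD below the full-agonist control yet still positive, in both repeats and the earlier primary screen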); conditions: DAMGO, Fluo4 calcium flux, at 10 µM; active compounds read high
[6] = target: Short transient receptor potential channel 4 (Mus musculus) (UniProt Q9QUQ5); assay: inhibitors of mouse TRPC4 channel, confirmation, cell-based, second round, Fluo4, HEK293 TRPC4beta/mu-opioid, 1 µM (AID 2637;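 active = calcium signal ratio cut to more than 3 SD under the fully stimulated control mean yet still positive, in both repeats and the primary screen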;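 as to inhibition: percent of integrated ratio relative to wells lacking test compound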); conditions: Fluo4 calcium flux, DAMGO, at 1 µM; active compounds read high
[7] = target: Short transient receptor potential channel 4 (Mus musculus) (UniProt Q9QUQ5); assay: TRPC4 positive allosteric modulators, dose response, cell-based, HEK293 TRPC4/mu-opioid, Fluo-4 calcium, EC20 DAMGO (AID 434941;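 active = earlier screen potentiator hit that boosts the TRPC4 ion channel at some dose, with a dose response; inactive = no potentiation, no dose response, or not a prior hit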;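 also: calcium entry triggered by an EC20 dose of DAMGO at the co-expressed mu-opioid receptor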)
[8] = target: Short transient receptor potential channel 6 (Mus musculus) (UniProt Q61143); assay: inhibition of mouse TRPC6 channel, confirmation, selectivity assay for TRPC4 inhibitor project, cell-based, HEK293, membrane potential dye, duplicate (AID 434948;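 active = active in primary screen and both duplicates, each dropping signal beyond three positive-control SD with fluorescence still positive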); conditions: HEK293 TRPC6, membrane potential dye fluorescence, at 10 µM, stimulated with maximal-effect acetylcholine; active compounds read high
[9] = target: Short transient receptor potential channel 6 (Mus musculus) (UniProt Q61143); assay: activation of mouse TRPC6 channel, confirmation, selectivity assay for TRPC4 activator project, cell-based, HEK293, membrane potential dye, duplicate (AID 434950;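 active = membrane potential signal rise above negative control mean plus 3 SD in both duplicates, also active in the earlier TRPC4 screen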;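 as to activation: 0% = buffer only wells and 100% = acetylcholine maximal-effect wells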); conditions: HEK293 TRPC6, membrane potential fluorescence, at 10 µM; active compounds read high
[10] = target: Short transient receptor potential channel 6 (Mus musculus) (UniProt Q61143); assay: TRPC6 potentiation by TRPC4 potentiator hits, confirmation, selectivity assay for TRPC4 potentiator project, HEK293 cells, membrane potential dye, duplicate (AID 434952;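 active = compound raising the membrane signal above positive-control mean plus 3 SD in both repeats, and a primary screen hit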); conditions: HEK293 TRPC6, membrane potential dye fluorescence, at 10 µM, maximal acetylcholine added after compound; active compounds read high
[11] = target: Short transient receptor potential channel 4 (Mus musculus) (UniProt Q9QUQ5); assay: calcium flux activators in TRPC4/5HT1a cells, counter-screen for TRPC4 activator project, cell-based, second counter screen, HEK293 TRPC4/5HT1a, Fluo-4 (AID 434977;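 active = calcium signal rise above buffer-control mean plus 5 SD in both duplicates, and also a hit in the primary screen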;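 as to activation: plate controls were assay buffer for no effect and maximal serotonin response for full effect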); conditions: Fluo-4 calcium flux, at 10 µM; active compounds read high
[12] = calcium flux inhibitors in TRPC4/5HT1a cells, confirmation, counter-screen for TRPC4 inhibitor project, cell-based, second counter screen, HEK293 TRPC4/5HT1a, Fluo-4 (AID 434978;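 active = primary screen active whose calcium signal fell more than 3 SD beyond the full-serotonin control mean in both duplicate plates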;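 as to outcome: serotonin given first at submaximal then at maximal dose after compound preincubation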); conditions: Fluo-4 calcium flux, at 10 µM, serotonin added to trigger calcium flux; active compounds read high
[13] = system: TRPC4 (mouse), co-expressed with 5HT1a in HEK293; assay: calcium flux potentiators in TRPC4/5HT1a cells, confirmation, counter-screen for TRPC4 potentiator project, cell-based, second counter screen, HEK293 TRPC4/5HT1a, Fluo-4 (AID 434979;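 active = signal rise over 3 SD above mean of control wells given weak agonist, in both repeats and first screen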); conditions: Fluo-4 calcium flux, at 10 µM, serotonin added at its EC20 dose; active compounds read high
[14] = calcium flux activation in mu-opioid HEK293 cells, confirmation, counter-screen for TRPC4 activator project, cell-based, HEK293 mu-opioid receptor line (AID 449723;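 active = hit in primary screen, with calcium signal over 5 SD above buffer well mean in both duplicates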;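 also: counter screen cells carry the mu-opioid receptor alone and lack TRPC4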); conditions: Fluo-4 calcium fluorescence, at 10 µM; active compounds read high
[15] = calcium flux enhancement in mu-opioid HEK293 cells, confirmation, counter-screen for TRPC4 allosteric potentiator project, cell-based, HEK293 mu-opioid receptor line (AID 449724;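 active = calcium signal rise more than 3 SD above the low-dose agonist control mean, in both duplicate plates and the primary screen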); conditions: Fluo-4 calcium flux, at 10 µM, compound added before EC20 DAMGO stimulus; active compounds read high
[16] = target: Short transient receptor potential channel 4 (Mus musculus) (UniProt Q9QUQ5); assay: mouse TRPC4 membrane potential modulation by TRPC6 hits, confirmation, selectivity assay for TRPC6 inhibitor project, cell-based, second specificity screen, HEK293 TRPC4/mu-opioid (AID 2776;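 active = compounds whose fluorescence signal differed from control wells by over 3 SD, either direction, in both duplicate plates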); conditions: HEK293 TRPC4/MOR, membrane potential dye fluorescence, at 10 µM, channel activated by saturating DAMGO dose; active compounds read high
[17] = system: transient receptor potential cation channel C4 (TRPC4), mouse; assay: mouse TRPC4 modulation by TRPC6 hits, confirmation, selectivity assay for TRPC6 inhibitor project, cell-based, HEK293 TRPC4/mu-opioid, membrane potential dye (AID 2777;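 active = rise or fall in signal beyond 3 SD of buffer-only wells in both replicate plates, either sign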;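 also: integrated kinetic ratio of fluorescence range over baseline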); conditions: membrane potential fluorescence, at 10 µM
[18] = nonspecific membrane potential effects, parental HEK293, confirmation, counter-screen for TRPC6 inhibitor project, cell-based, second counter screen (AID 2779;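 active = membrane potential signal moving either way by over 3 SD of the maximum-effect control, in both duplicate plates, meaning non-specific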); conditions: parental HEK293 membrane potential dye fluorescence; at 10 µM; maximal acetylcholine challenge after compound addition
[19] = membrane potential modulation in parental HEK293, confirmation, counter-screen for TRPC6 inhibitor project, cell-based (AID 2780); conditions: parental HEK293 membrane potential dye fluorescence; at 10 µM;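 as to membrane potential signal change: plate controls were buffer EC0 wells for no effect and acetylcholine ECmax wells for full effect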
[20] = target: Short transient receptor potential channel 6 (Mus musculus) (UniProt Q61143); assay: mouse TRPC6 channel inhibitors, confirmation, HEK293 cells, membrane potential dye, duplicate (AID 488960;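 active = fluorescence ratio falls more than 5 SD below the full-stimulation control mean, in both duplicate runs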;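 as to inhibition: integrated fluorescence ratio of peak minus minimum over baseline after agonist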); conditions: ACh-evoked depolarization, at 10 µM; active compounds read high
[21] = target: Short transient receptor potential channel 6 (Mus musculus) (UniProt Q61143); assay: mouse TRPC6 channel activators, confirmation, HEK293 cells, membrane potential dye, duplicate (AID 488961;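 active = ratio signal rise beyond 5 SD above unstimulated control wells' mean, seen in both duplicate runs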); conditions: HEK293-TRPC6 membrane potential dye fluorescence, FDSS, at 10 µM; active compounds read high
[22] = target: Short transient receptor potential channel 4 (Mus musculus) (UniProt Q9QUQ5); assay: mouse TRPC4 channel inhibitors, dose response, cell-based, HEK293 TRPC4/mu-opioid, Fluo-4 calcium (AID 434942;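 active = primary screen inhibitor hit that blocks the TRPC4 channel at some tested dose, yielding a dose curve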)

Short transient receptor potential channel 4 (Mus musculus), sequence (Q9QUQ5 whole entry, looked up): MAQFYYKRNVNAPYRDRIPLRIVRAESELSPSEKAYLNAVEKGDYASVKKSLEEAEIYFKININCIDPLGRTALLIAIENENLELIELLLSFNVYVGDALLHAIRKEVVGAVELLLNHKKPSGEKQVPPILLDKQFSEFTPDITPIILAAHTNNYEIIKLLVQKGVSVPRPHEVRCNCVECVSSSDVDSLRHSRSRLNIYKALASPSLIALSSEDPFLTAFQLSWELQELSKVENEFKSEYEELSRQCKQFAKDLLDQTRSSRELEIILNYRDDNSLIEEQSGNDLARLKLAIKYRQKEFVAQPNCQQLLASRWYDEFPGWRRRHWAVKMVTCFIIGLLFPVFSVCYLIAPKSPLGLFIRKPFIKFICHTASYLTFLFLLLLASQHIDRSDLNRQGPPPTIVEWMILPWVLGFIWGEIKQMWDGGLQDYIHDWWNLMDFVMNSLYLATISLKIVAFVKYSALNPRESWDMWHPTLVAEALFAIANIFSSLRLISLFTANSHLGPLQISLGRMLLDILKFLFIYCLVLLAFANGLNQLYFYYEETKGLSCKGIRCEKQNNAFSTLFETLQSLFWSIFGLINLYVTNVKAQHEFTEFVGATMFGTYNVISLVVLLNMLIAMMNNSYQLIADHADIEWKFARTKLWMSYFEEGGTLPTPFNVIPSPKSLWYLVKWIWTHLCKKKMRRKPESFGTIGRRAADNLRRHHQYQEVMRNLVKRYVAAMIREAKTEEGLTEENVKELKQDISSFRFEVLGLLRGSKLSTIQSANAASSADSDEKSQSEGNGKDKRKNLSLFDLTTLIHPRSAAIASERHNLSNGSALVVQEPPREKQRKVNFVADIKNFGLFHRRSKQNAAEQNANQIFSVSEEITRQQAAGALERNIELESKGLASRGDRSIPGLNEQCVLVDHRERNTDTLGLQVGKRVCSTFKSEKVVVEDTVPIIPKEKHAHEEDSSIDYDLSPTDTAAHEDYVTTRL
Short transient receptor potential channel 6 (Mus musculus), sequence (Q61143 whole entry, looked up): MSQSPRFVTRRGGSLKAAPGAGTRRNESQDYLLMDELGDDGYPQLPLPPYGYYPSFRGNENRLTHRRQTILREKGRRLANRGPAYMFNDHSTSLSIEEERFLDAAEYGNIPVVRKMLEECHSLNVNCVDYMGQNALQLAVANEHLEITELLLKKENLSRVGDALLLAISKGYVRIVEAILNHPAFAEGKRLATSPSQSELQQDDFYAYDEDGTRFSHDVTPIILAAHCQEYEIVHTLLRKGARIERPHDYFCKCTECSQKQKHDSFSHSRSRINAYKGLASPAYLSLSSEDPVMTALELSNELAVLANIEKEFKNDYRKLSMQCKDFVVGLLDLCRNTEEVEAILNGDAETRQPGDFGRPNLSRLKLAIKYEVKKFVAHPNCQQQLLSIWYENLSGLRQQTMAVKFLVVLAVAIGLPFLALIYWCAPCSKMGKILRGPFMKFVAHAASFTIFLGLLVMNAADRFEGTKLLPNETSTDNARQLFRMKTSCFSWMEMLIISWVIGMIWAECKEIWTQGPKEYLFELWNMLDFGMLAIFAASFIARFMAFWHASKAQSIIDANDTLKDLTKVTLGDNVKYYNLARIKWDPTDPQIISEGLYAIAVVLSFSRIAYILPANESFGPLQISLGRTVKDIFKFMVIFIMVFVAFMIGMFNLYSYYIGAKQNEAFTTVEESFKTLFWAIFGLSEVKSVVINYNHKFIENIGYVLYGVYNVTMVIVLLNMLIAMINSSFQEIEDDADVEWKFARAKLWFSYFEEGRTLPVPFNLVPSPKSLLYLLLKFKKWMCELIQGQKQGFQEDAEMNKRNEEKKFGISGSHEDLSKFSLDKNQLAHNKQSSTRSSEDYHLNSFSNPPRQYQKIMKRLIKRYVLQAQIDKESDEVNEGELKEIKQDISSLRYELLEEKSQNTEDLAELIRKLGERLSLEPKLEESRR

CC(NCc1cc(Br)ccc1OCC(=O)NCc1ccccc1)c1ccccc1 (stereo not given)
inactive: outcome [1] | outcome [2] | outcome [3] | outcome [4] | outcome [6] | outcome [7] | outcome [8] | outcome [10] | outcome [11] | outcome [13] | outcome [14] | outcome [15]
active: inhibition [5] 100% | activation [9] 55% | inhibition [12] 35.1%

CCOC(=O)C1(CC2CC2)CCN(Cc2ccc3cccc(F)c3n2)CC1
inactive: outcome [2] | outcome [3] | outcome [4] | outcome [6] | outcome [7] | outcome [8] | outcome [10] | outcome [13] | outcome [14] | outcome [15]
active: activation [1] 129% | inhibition [5] 89% | activation [9] 50.5% | activation [11] 19.5% | inhibition [12] 30.9%

COc1ccc(/C=C/C(=O)Nc2ccccc2C(=O)NCC(c2ccc(OC)cc2)N(C)C)cc1 (stereo not given)
active: inhibition [5] 101% | inhibition [6] 81%
inactive: outcome [1] | outcome [2] | outcome [3] | outcome [4] | outcome [7] | outcome [8] | outcome [9] | outcome [10] | outcome [11] | outcome [12] | outcome [13] | outcome [14] | outcome [15]

CN(C)CCN(C(=O)C1CCCCC1)c1nc2cc3c(cc2s1)OCO3
active: inhibition [5] 75%
inactive: outcome [1] | outcome [2] | outcome [3] | outcome [4] | outcome [6] | outcome [7] | outcome [8] | outcome [9] | outcome [10] | outcome [11] | outcome [12] | outcome [13] | outcome [14] | outcome [15]

O=C1c2ccccc2C(=O)c2c1cccc2N1CCN(Cc2ccccc2)CC1
active: activity change, negative = inhibition [17] -17% | membrane potential signal change [19] -264% | inhibition [20] 59.7%
inactive: outcome [16] | outcome [18] | outcome [21]

Cc1cc(OCCNCCO)cc(C)c1Cl
active: activation [1] 122% | activation [2] 65% | potentiation [3] 20% | potentiation [4] 19% | activation [9] 37% | activation [11] 35.3% | potentiation [13] 24.3%
inactive: outcome [5] | outcome [6] | outcome [22] | outcome [8] | outcome [10] | outcome [12] | outcome [14] | outcome [15]

CN(C)c1ccc(C2N(C)C(=O)c3ccccc3N2C)cc1 (stereo not given)
active: signal change vs control [18] 262%
inactive: outcome [16] | outcome [17] | outcome [19] | outcome [20] | outcome [21]

c1ccc(C2c3[nH]c4ccccc4c3CCN2Cc2cccn2-c2cccnc2)nc1 (stereo not given)
inactive: outcome [16] | outcome [18] | outcome [20] | outcome [21]
active: activity change, negative = inhibition [17] -10.1% | membrane potential signal change [19] -129%

CC1CC(C)CN(C/C=C/c2ccccc2[N+](=O)[O-])C1 (stereo not given)
inactive: outcome [16] | outcome [20] | outcome [21]
active: activity change, negative = inhibition [17] 4.24% | signal change vs control [18] 266% | membrane potential signal change [19] 0.38%

O=C(NNS(=O)(=O)c1ccc(Cl)cc1)C1CCN(Cc2ccccc2)CC1
inactive: outcome [16] | outcome [17] | outcome [21]
active: signal change vs control [18] -4% | membrane potential signal change [19] 0.15% | inhibition [20] 77.8%
